Experimental data reported in PubChem BioAssay (NCATS).
Inconclusive results are not listed. Calls of active or inactive are those of the source. The call rests on the fitted dose curve; in most records, active means well fitted activation curve with a large enough effect; inconclusive means small, poorly fitted or top-dose-only effect; inactive means flat fitted curve, though single readings scatter.

These compounds were tested against D(1A) dopamine receptor (Homo sapiens) (UniProt P21728) (assay: HTS Assay for Allosteric Agonists of the Human D1 Dopamine Receptor: Primary Screen for Agonists (AID 488981; on activation: 0% is about no effect)). Details: Inducible HEK293 T-REx D1 cells, calcium-flux fluorescence, 180 s kinetic; series mostly up to 41.8 µM; activation: at the top concentration.
Sequence of D(1A) dopamine receptor (Homo sapiens) (P21728 whole entry, looked up): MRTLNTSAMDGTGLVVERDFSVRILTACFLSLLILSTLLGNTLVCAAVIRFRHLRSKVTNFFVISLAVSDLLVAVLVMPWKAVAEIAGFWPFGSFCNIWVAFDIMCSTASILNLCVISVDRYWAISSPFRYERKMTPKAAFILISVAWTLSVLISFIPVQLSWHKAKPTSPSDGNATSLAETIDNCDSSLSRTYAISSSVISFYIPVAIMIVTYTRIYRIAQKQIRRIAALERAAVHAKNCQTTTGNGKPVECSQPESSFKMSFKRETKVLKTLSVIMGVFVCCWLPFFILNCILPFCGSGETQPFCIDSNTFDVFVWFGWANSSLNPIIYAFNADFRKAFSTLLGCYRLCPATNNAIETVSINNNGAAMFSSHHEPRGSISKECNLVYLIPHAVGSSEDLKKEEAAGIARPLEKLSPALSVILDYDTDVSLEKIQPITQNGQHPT
From the text: Dopamine receptors (DARs) are involved in the etiology and/or therapy of a number of neuropsychiatric and endocrine disorders. For instance, all receptor-based antiparkinsonian drugs work via stimulating the […] DAR subtype whereas all FDA-approved antipsychotic agents are antagonists of this receptor. […] There are three different types of allosteric modulators that we are seeking, two of which will stimulate or augment receptor signaling, allosteric agonists and potentiators, while the third, allosteric antagonists, will attenuate receptor signaling. The present primary screening assay measures compound agonism by tracking calcium flux in a […], inducible Hek293 Trex D1 cell line.
Freshly passaged cells are plated in 1536 well black, clear bottom plates at a density of 4000 cells/well in 3 ul of complete media containing 1x tetracycline inducer. After an overnight incubation at 30 C in 5% CO2, cells are loaded with 2 ul of the no wash Calcium Assay Kit (ABD Bioquest) and incubated at room temperature for 30 to 90 minutes. A 10 cycle (1 second/cycle) baseline measurement is taken and then the FDSS online 1536 pintool delivers 23 nl of compound library (as well as dopamine controls) to the plate. The plate is measured for kinetically at 1 cycle/sec for 180 seconds and is considered to be the agonist portion of the assay (eg, compounds which activate a positive calcium response during this portion are flagged as potential agonists). Following the 180 second read, 1 ul of an EC20 of dopamine is delivered by an onboard pipette head. Measurements are taken kinetically for an additional 180 seconds.
Potency means the concentration at half of the fitted maximal effect.

Row | SMILES | activation | Potency
1 | C[N+]1(C)CCN(c2ccccc2)CC1 | 0.317% (inactive) | –
2 | CC(=O)c1c(O)c(C)c(O)c(Cc2c(O)c3c(c(C(=O)/C=C/c4ccccc4)c2O)OC(C)(C)C=C3)c1O | -0.159% (inactive) | –
3 | N#C/C(=C/c1ccc(O)c(O)c1)C(N)=S | 12.7% (inactive) | –
4 | C[N+]1(C)C2CCC1CC(OC(=O)c1c[nH]c3ccccc13)C2 (stereo not given) | -1.32% (inactive) | –
5 | CC(C)(C)c1cc(C=C(C#N)C#N)cc(C(C)(C)C)c1O | 15% (inactive) | –
6 | CCCn1c(C)c(C(=O)c2ccc3ccccc3c2)c2ccccc21 | 3.23% (inactive) | –
7 | CP(=O)(O)C1=CCNCC1 | -0.264% (inactive) | –
8 | CCCN(CCC)[C@H]1CCc2c(F)ccc(O)c2C1 | 1.22% (inactive) | –
9 | CC(N)c1cccc(Cl)c1Cl (stereo not given) | 6.19% (inactive) | –
10 | NC(=O)COc1c(F)cc(SCCNS(=O)(=O)c2ccccc2)cc1F | 12.2% (inactive) | –
11 | COc1ccc2c(c1)[C@@]13CCCC[C@H]1[C@@H](C2)NCC3 | 9.99% (inactive) | –
12 | N[C@@H](Cn1ccc(=O)[nH]c1=O)C(=O)O | -0.899% (inactive) | –
13 | CCCN(CCC)C1Cc2cc(OC)c(OC)cc2C1 | -0.264% (inactive) | –
14 | NCC(CP(=O)(O)O)c1ccc(Cl)cc1 (stereo not given) | -0.317% (inactive) | –
15 | CN1CC[C@@]2(C)c3cc(O)ccc3N(C)C12 (stereo not given in full) | -0.899% (inactive) | –
16 | COc1ccc(CNC(=O)/C=C/c2ccc3[nH]cc(CCN(C)C)c3c2)cc1 | -0.317% (inactive) | –
17 | CCCN1CCc2cc(O)cc3c2[C@H]1Cc1ccc(O)c(O)c1-3 | 15.7% (inactive) | –
18 | CCS(=O)(=O)Nc1cccc(C(=C2CCCCC2)c2cnc[nH]2)c1 | 26.4% (inactive) | –
19 | O=[N+]([O-])c1ccc2nc(N3CCNCC3)ccc2c1 | 25.2% (inactive) | –
20 | N[C@@]1(C(=O)O)CC[C@@H](C(=O)O)C1 | -0.211% (inactive) | –

Row | SMILES | activation | Potency
21 | NC(=O)c1ccc(OCC(O)CN2CC=C(c3ccc(F)cc3)CC2)cc1 (stereo not given) | 9.68% (inactive) | –
22 | CNc1ccc2oc(C[C@H]3O[C@@]4(CC[C@H]3C)O[C@H]([C@H](C)C(=O)c3ccc[nH]3)[C@H](C)C[C@H]4C)nc2c1C(=O)O | – | 398 nM (active)
23 | CCCN1CC[C@@H]2c3cc(O)ccc3CC[C@@H]21 | 0.846% (inactive) | –
24 | OCc1cnc[nH]1 | -1.27% (inactive) | –
25 | Nc1ccc(CCN2CCN(c3cccc(C(F)(F)F)c3)CC2)cc1 | 28.8% (inactive) | –
26 | CCNC(=O)[C@H]1O[C@@H](n2cnc3c(N)ncnc32)[C@H](O)[C@@H]1O | 0.106% (inactive) | –
27 | O=[N+]([O-])/C=C/c1ccc2c(c1)OCO2 | -0.317% (inactive) | –
28 | COc1ccc2c(c1)/C(=C/c1cnc[nH]1)C(=O)N2 | 4.92% (inactive) | –
29 | CC(Cc1ccc(OCC(=O)O)cc1)NCC(O)c1cccc(Cl)c1 (stereo not given) | 0.423% (inactive) | –
30 | CCOC(=O)c1ncn2c1[C@@H]1CCCN1C(=O)c1cc(OC)ccc1-2 | -0.846% (inactive) | –
31 | CCCN1CCC[C@@H](c2cccc(O)c2)C1 | 3.44% (inactive) | –
32 | C=CCN1CCC23c4c5ccc(O)c4O[C@H]2C(=O)CC[C@@]3(O)C1C5 (stereo not given in full) | -0.899% (inactive) | –
33 | c1ccc2cc(CC3=NCCN3)ccc2c1 | 0.317% (inactive) | –
34 | O=[N+]([O-])c1cc(O)c(O)c([N+](=O)[O-])c1 | -1.06% (inactive) | –
35 | C[C@@H]1O[C@H](C[N+](C)(C)C)CS1 | 21.9% (inactive) | –
36 | Cc1sc2ccccc2c1CC1=NCCN1 | 1% (inactive) | –
37 | C[N+](C)(C)CCOC(=O)CBr | -0.582% (inactive) | –
38 | N[C@@H](Cn1oc(=O)[nH]c1=O)C(=O)O | -0.899% (inactive) | –
39 | C=CCN(C1=NCCN1)c1c(Cl)cccc1Cl | 1% (inactive) | –
40 | CC(C)(C)c1o[nH]c(=O)c1CC(N)C(=O)O (stereo not given) | -0.264% (inactive) | –
